Shown is part of a subset that was picked to be rich in the strongest signals.
Key:
Assay in all cases: glycan array binding signal (z-score within array); higher = stronger binding
Conditions in all cases: glycan notation: IUPAC condensed, linker removed
[1] = molecular target: Fuc(a1-2)Gal(b1-3)GalNAc(b1-3)Gal
Method in brief: (§1)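 From the Consortium for Functional Glycomics database, 3228 arrays were curated, keeping only those whose protein sequence was available. Binding is given as a within-array Z-score averaged across arrays sharing a protein sequence and across linkers. Negative Z-scores can be read as non-binding.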

[2] = molecular target: Fuc(a1-2)Gal(b1-3)GlcNAc(b1-3)[Neu5Ac(a2-6)Gal(b1-4)GlcNAc(b1-6)]Gal(b1-4)Glc
Method in brief: as §1

[3] = molecular target: Fuc(a1-2)[GalNAc(a1-3)]Gal(b1-3)GlcNAc(b1-2)Man(a1-3)[Fuc(a1-2)[GalNAc(a1-3)]Gal(b1-3)GlcNAc(b1-2)Man(a1-6)]Man(b1-4)GlcNAc(b1-4)GlcNAc
Method in brief: as §1

[4] = molecular target: Fuc(a1-2)[GalNAc(a1-4)]Gal(b1-4)GlcNAc
Method in brief: as §1

[5] = molecular target: Fuc(a1-3)[Gal(b1-4)]GlcNAc(b1-2)Man(a1-3)[Fuc(a1-3)[Gal(b1-4)]GlcNAc(b1-2)Man(a1-6)]Man(b1-4)GlcNAc(b1-4)[Fuc(a1-6)]GlcNAc
Method in brief: as §1

[6] = molecular target: Fuc(a1-3)[Gal(b1-4)]GlcNAc(b1-3)GalNAc
Method in brief: as §1

[7] = molecular target: Gal(a1-2)Gal
Method in brief: as §1

[8] = molecular target: Gal(a1-3)Gal(b1-3)GlcNAc
Method in brief: as §1

[9] = molecular target: Gal(a1-3)Gal(b1-3)[Fuc(a1-4)]GlcNAc(b1-2)Man(a1-3)[Gal(a1-3)Gal(b1-3)[Fuc(a1-4)]GlcNAc(b1-2)Man(a1-6)]Man(b1-4)GlcNAc(b1-4)GlcNAc
Method in brief: as §1

[10] = molecular target: Gal(a1-3)Gal(b1-4)GlcNAc(b1-2)Man
Method in brief: as §1

[11] = molecular target: Gal(a1-3)[Gal(a1-4)]Gal(b1-4)GlcNAc
Method in brief: as §1

[12] = molecular target: Gal(b1-2)Gal
Method in brief: as §1

[13] = molecular target: Gal(b1-3)Gal
Method in brief: as §1

[14] = molecular target: Gal(b1-3)GlcNAc(b1-2)Man(a1-3)[GlcNAc(b1-4)][Gal(b1-3)GlcNAc(b1-2)Man(a1-6)]Man(b1-4)GlcNAc(b1-4)GlcNAc
Method in brief: as §1

[15] = molecular target: Gal(b1-3)GlcNAc(b1-3)Gal(b1-4)[Fuc(a1-3)]GlcNAc
Method in brief: as §1

[16] = molecular target: Gal(b1-3)[Fuc(a1-4)]GlcNAc(b1-2)Man
Method in brief: as §1

[17] = molecular target: Gal(b1-3)[Fuc(a1-4)]GlcNAc(b1-2)Man(a1-3)[Gal(b1-3)[Fuc(a1-4)]GlcNAc(b1-2)Man(a1-6)]Man(b1-4)GlcNAc(b1-4)[Fuc(a1-6)]GlcNAc
Method in brief: as §1

[18] = molecular target: Gal(b1-4)Gal
Method in brief: as §1

[19] = molecular target: Gal(b1-4)GlcNAc(b1-3)Gal(b1-4)GlcNAc(b1-3)Gal(b1-4)GlcNAc
Method in brief: as §1

[20] = molecular target: Gal(b1-4)GlcNAc(b1-3)Gal(b1-4)GlcNAc(b1-3)Gal(b1-4)GlcNAc(b1-3)Gal(b1-4)GlcNAc(b1-2)Man(a1-3)[Gal(b1-4)GlcNAc(b1-3)Gal(b1-4)GlcNAc(b1-3)Gal(b1-4)GlcNAc(b1-3)Gal(b1-4)GlcNAc(b1-2)Man(a1-6)]Man(b1-4)GlcNAc(b1-4)[Fuc(a1-6)]GlcNAc
Method in brief: as §1

[21] = molecular target: Gal(b1-4)GlcNAc(b1-3)Gal(b1-4)GlcNAc(b1-3)[Gal(b1-4)GlcNAc(b1-3)Gal(b1-4)GlcNAc(b1-6)]GalNAc
Method in brief: as §1

[22] = molecular target: Gal(b1-4)GlcNAc(b1-3)Gal(b1-4)[Fuc(a1-3)]GlcNAc(b1-3)Gal(b1-4)[Fuc(a1-3)]GlcNAc
Method in brief: as §1

[23] = molecular target: Gal3S(b1-4)Glc
Method in brief: as §1

[24] = molecular target: Gal3S(b1-4)[Fuc(a1-3)]GlcNAc6S
Method in brief: as §1

[25] = molecular target: Gal3S6S(b1-4)GlcNAc
Method in brief: as §1

[26] = molecular target: Gal4S6S(b1-4)GlcNAc
Method in brief: as §1

[27] = molecular target: Gal6S(b1-4)GlcNAc6S
Method in brief: as §1

[28] = molecular target: GalNAc(a1-3)GalNAc(b1-3)Gal(a1-4)Gal(b1-4)GlcNAc
Method in brief: as §1

[29] = molecular target: GalNAc(b1-4)GlcNAc6S
Method in brief: as §1

[30] = molecular target: GlcA(b1-6)Gal
Method in brief: as §1

[31] = molecular target: GlcNAc(a1-4)Gal(b1-4)GalNAc
Method in brief: as §1

[32] = molecular target: GlcNAc(b1-3)Gal(b1-4)GlcNAc(b1-3)Gal(b1-4)GlcNAc(b1-2)[GlcNAc(b1-3)Gal(b1-4)GlcNAc(b1-3)Gal(b1-4)GlcNAc(b1-6)]Man(a1-6)[GlcNAc(b1-3)Gal(b1-4)GlcNAc(b1-3)Gal(b1-4)GlcNAc(b1-2)Man(a1-3)]Man(b1-4)GlcNAc(b1-4)[Fuc(a1-6)]GlcNAc
Method in brief: as §1

[33] = molecular target: Man(a1-2)Man(a1-2)Man(a1-3)Man
Method in brief: as §1

[34] = molecular target: Man(a1-2)Man(a1-3)[Man(a1-6)]Man(a1-6)[Man(a1-2)Man(a1-3)]Man(b1-4)GlcNAc(b1-4)GlcNAc
Method in brief: as §1

[35] = molecular target: Man(a1-6)Man
Method in brief: as §1

[36] = molecular target: Neu5Ac(a2-3)Gal(b1-3)GlcNAc(b1-2)Man
Method in brief: as §1

[37] = molecular target: Neu5Ac(a2-3)Gal(b1-3)GlcNAc(b1-2)Man(a1-3)[GlcNAc(b1-4)][Neu5Ac(a2-3)Gal(b1-3)GlcNAc(b1-2)Man(a1-6)]Man(b1-4)GlcNAc(b1-4)GlcNAc
Method in brief: as §1

[38] = molecular target: Neu5Ac(a2-3)Gal(b1-3)GlcNAc(b1-6)GalNAc
Method in brief: as §1

[39] = molecular target: Neu5Ac(a2-3)Gal(b1-3)GlcNAc6S
Method in brief: as §1

[40] = molecular target: Neu5Ac(a2-3)Gal(b1-3)[Neu5Ac(a2-6)]GalNAc
Method in brief: as §1

[41] = molecular target: Neu5Ac(a2-3)Gal(b1-3)[Neu5Ac(a2-6)]GlcNAc(b1-3)[Fuc(a1-3)[Gal(b1-4)]GlcNAc(b1-6)]Gal(b1-4)Glc
Method in brief: as §1

[42] = molecular target: Neu5Ac(a2-3)Gal(b1-4)Glc
Method in brief: as §1

[43] = molecular target: Neu5Ac(a2-3)Gal(b1-4)GlcNAc(b1-2)[Neu5Ac(a2-3)Gal(b1-4)GlcNAc(b1-6)]Man(a1-6)[Neu5Ac(a2-3)Gal(b1-4)GlcNAc(b1-2)Man(a1-3)][GlcNAc(b1-4)]Man(b1-4)GlcNAc(b1-4)GlcNAc
Method in brief: as §1

[44] = molecular target: Neu5Ac(a2-3)Gal(b1-4)GlcNAc(b1-3)Gal(b1-4)GlcNAc
Method in brief: as §1

[45] = molecular target: Neu5Ac(a2-3)Gal(b1-4)GlcNAc(b1-3)[Neu5Ac(a2-3)Gal(b1-4)GlcNAc(b1-6)]GalNAc
Method in brief: as §1

[46] = molecular target: Neu5Ac(a2-3)Gal(b1-4)GlcNAc(b1-6)[Gal(b1-3)]GalNAc
Method in brief: as §1

[47] = molecular target: Neu5Ac(a2-6)Gal
Method in brief: as §1

[48] = molecular target: Neu5Ac(a2-6)Gal(b1-4)Glc
Method in brief: as §1

[49] = molecular target: Neu5Ac(a2-6)Gal(b1-4)GlcNAc
Method in brief: as §1

[50] = molecular target: Neu5Ac(a2-6)Gal(b1-4)GlcNAc(b1-2)[Neu5Ac(a2-6)Gal(b1-4)GlcNAc(b1-6)]Man(a1-6)[Neu5Ac(a2-6)Gal(b1-4)GlcNAc(b1-2)Man(a1-3)][GlcNAc(b1-4)]Man(b1-4)GlcNAc(b1-4)GlcNAc
Method in brief: as §1

[51] = molecular target: Neu5Ac(a2-6)Gal(b1-4)GlcNAc(b1-3)GalNAc
Method in brief: as §1

[52] = molecular target: Neu5Ac(a2-6)GalNAc(b1-4)GlcNAc
Method in brief: as §1

[53] = molecular target: Neu5Ac(a2-8)Neu5Ac(a2-3)Gal(b1-4)Glc
Method in brief: as §1

[54] = molecular target: Neu5Ac(a2-8)Neu5Ac(a2-3)Gal(b1-4)GlcNAc
Method in brief: as §1

[55] = molecular target: Neu5Ac(a2-8)Neu5Ac(a2-8)Neu5Ac(a2-8)Neu5Ac(a2-3)[GalNAc(b1-4)]Gal(b1-4)Glc
Method in brief: as §1

[56] = molecular target: Neu5Ac9Ac(a2-3)Gal(b1-3)GlcNAc
Method in brief: as §1

[57] = molecular target: Neu5Gc(a2-3)Gal(b1-3)[Fuc(a1-4)]GlcNAc
Method in brief: as §1

[58] = molecular target: Neu5Gc(a2-3)Gal(b1-4)GlcNAc(b1-3)Gal(b1-4)GlcNAc(b1-2)Man(a1-3)[Neu5Gc(a2-3)Gal(b1-4)GlcNAc(b1-3)Gal(b1-4)GlcNAc(b1-2)Man(a1-6)]Man(b1-4)GlcNAc(b1-4)GlcNAc
Method in brief: as §1

[59] = molecular target: Neu5Gc(a2-6)GalNAc
Method in brief: as §1

[60] = molecular target: Neu5Gc(a2-8)Neu5Gc(a2-3)Gal(b1-4)GlcNAc(b1-3)Gal(b1-4)GlcNAc
Method in brief: as §1

B1: Arath Fbox LD (Arabidopsis thaliana) (protein)
chain: EFSVWLEKASGKRCLMLSAMNLSIIWGDNPQYWQWIPIPESRFEKVAKLRDVCWFEIRGRTNTRVLSPRTRYSAYIVFKGVDKCYGFQNVAIEAAVGVVGQEPSRRLICFSEAIRRGRRNVVKPKQREDGWMEIELGEFFNDGGIMDNDEIEMSALETKQLNRKCGLIIQGIEIRPAKILAAASFLEQKLISEEDLNSAVDHHHHHH
glycan array binding signal (z-score) [1]: -0.344
glycan array binding signal (z-score) [2]: -0.52
glycan array binding signal (z-score) [3]: -0.597
glycan array binding signal (z-score) [4]: 0.47
glycan array binding signal (z-score) [5]: 2.04
glycan array binding signal (z-score) [6]: -0.455
glycan array binding signal (z-score) [7]: -0.171
glycan array binding signal (z-score) [8]: 9.37
glycan array binding signal (z-score) [9]: 2.84
glycan array binding signal (z-score) [10]: -0.233
glycan array binding signal (z-score) [11]: 1.55
glycan array binding signal (z-score) [12]: 2.67
glycan array binding signal (z-score) [13]: -0.517
glycan array binding signal (z-score) [14]: -0.473
glycan array binding signal (z-score) [15]: -0.574
glycan array binding signal (z-score) [16]: 4.02
glycan array binding signal (z-score) [17]: 2.55
glycan array binding signal (z-score) [18]: 1.31
glycan array binding signal (z-score) [19]: 0.403
glycan array binding signal (z-score) [20]: -0.558
glycan array binding signal (z-score) [21]: -0.532
glycan array binding signal (z-score) [22]: -0.413
glycan array binding signal (z-score) [23]: 4.4
glycan array binding signal (z-score) [24]: 3.79
glycan array binding signal (z-score) [25]: 2.51
glycan array binding signal (z-score) [26]: -0.39
glycan array binding signal (z-score) [27]: 0.739
glycan array binding signal (z-score) [28]: -0.368
glycan array binding signal (z-score) [29]: -0.574
glycan array binding signal (z-score) [30]: 1.15
glycan array binding signal (z-score) [31]: 0.26
glycan array binding signal (z-score) [32]: 0.126
glycan array binding signal (z-score) [33]: -0.56
glycan array binding signal (z-score) [34]: -0.337
glycan array binding signal (z-score) [35]: 2.7
glycan array binding signal (z-score) [36]: 2.03
glycan array binding signal (z-score) [37]: -0.462
glycan array binding signal (z-score) [38]: -0.64
glycan array binding signal (z-score) [39]: -0.302
glycan array binding signal (z-score) [40]: -0.264
glycan array binding signal (z-score) [41]: -0.662
glycan array binding signal (z-score) [42]: -0.473
glycan array binding signal (z-score) [43]: -0.407
glycan array binding signal (z-score) [44]: -0.587
glycan array binding signal (z-score) [45]: -0.595
glycan array binding signal (z-score) [46]: -0.599
glycan array binding signal (z-score) [47]: 2.83
glycan array binding signal (z-score) [48]: 0.791
glycan array binding signal (z-score) [49]: -0.052
glycan array binding signal (z-score) [50]: 0.015
glycan array binding signal (z-score) [51]: -0.324
glycan array binding signal (z-score) [52]: -0.53
glycan array binding signal (z-score) [53]: -0.516
glycan array binding signal (z-score) [54]: -0.254
glycan array binding signal (z-score) [55]: 0.508
glycan array binding signal (z-score) [56]: 3.71
glycan array binding signal (z-score) [57]: -0.502
glycan array binding signal (z-score) [58]: -0.554
glycan array binding signal (z-score) [59]: -0.28
glycan array binding signal (z-score) [60]: -0.404

From the supplement of paper PMC8728848
